Results from PubChem BioAssay (NCI).
This is part of a sample that, as a whole, favours compounds with a hit. Of some 79,000 tested, about 15% had one in any assay. Calls of active or inactive are those of the source. Rule as the data show it: active = growth inhibition above about 70%; inactive = the rest.

Test: NCI Yeast Anticancer Drug Screen. Data for the bub3 strain (AID 167)
Details: S. cerevisiae bub3 mutant strain, hits give high values
Description: Growth inhibition of yeast strains with defined genetic alterations is measured as a screen for potential anti-cancer activity. Selected strains with alterations in DNA damage repair or cell cycle control were exposed to compounds and growth inhibition was measured relative to vehicle treated controls. The strain used in this assay is bub3

[1] = at 5.0 µM (retest, dose inferred, filed as 0.5)
[2] = at 50.0 µM (retest, dose inferred, filed as 5.0)

Measured: growth inhibition

O=[N+]([O-])c1ccc(N2CCC(CCCC3CCN(c4ccc([N+](=O)[O-])cc4[N+](=O)[O-])CC3)CC2)c([N+](=O)[O-])c1
active: at 50.0 µM 84.3%
inactive: at 1.2 µM -17% | at 3.7 µM -24% | [1] 6% | at 11.0 µM -32% | at 33.0 µM -6% | [2] 47% | at 100.0 µM -4%

O=P(CCCCP(=O)(c1ccccc1)c1ccccc1)(c1ccccc1)c1ccccc1.[Cl][Sn]([Cl])([c]1ccccc1)[c]1ccccc1
active: at 33.0 µM 93% | [2] 98% | at 50.0 µM 87.5% | at 100.0 µM 96%
inactive: at 1.2 µM 7% | at 3.7 µM -3% | [1] 67% | at 11.0 µM 50%

COC(=O)C1=C(C(=O)OC)SC2(S1)C(C(=O)OC)=C(C(=O)OC)Sc1c2ssc1=O
active: at 11.0 µM 88% | at 33.0 µM 98% | [2] 94% | at 50.0 µM 78.8% | at 100.0 µM 91%
inactive: at 1.2 µM 23% | at 3.7 µM 32% | [1] 55%

C=C[C@H]1CN2CC[C@H]1C[C@@H]2[C@@H](O)c1ccnc2ccccc12
inactive: at 1.2 µM 3% | at 3.7 µM -6% | [1] -8% | at 11.0 µM 1% | at 33.0 µM 1% | [2] -1% | at 50.0 µM -7.5% | at 100.0 µM 1%

C=C1C(C)C2C(Cc3ccccc3)NC(=O)C23C(OC(C)=O)C=CC(C)(O)C(=O)C(C)C/C=C/C3C1O (stereo unspecified)
active: [1] 71% | [2] 98% | at 50.0 µM 84%

CC1(C)N=C(N)N=C(N)N1CCCOc1ccc(NC(=O)c2ccc(S(=O)(=O)F)cc2)cc1
inactive: [1] -8% | [2] -4% | at 50.0 µM -8.15%

Oc1ccc([Te]CCNCC[Te]c2ccc(O)cc2)cc1
inactive: [1] 29% | [2] 29% | at 50.0 µM 30.9%
